MEKK2mut PB1 HTS: signal of MEK5 binding to mutant human MEKK2 PB1 domain; actives 0.35% (n = 290,000); bead flow cytometry, Alexa488-MEK5 binding to MEKK2 mutant; AID 1530; percent response, % at 10 µM; in the data active = percent response above about 24%, passing the limit was not always enough
ATG4B inh: blocks human ATG4B protease cleavage of LC3 substrate | ATG4B cleavage of LC3-PLA2, NBD-HPC fluorescence, 1 h | inhibition, % at 8.33 µM | actives 0.51% (n = 340,000) | AID 504462; in the data active = inhibition above about 40%
Target sequence (Q9Y4P1 whole entry, looked up): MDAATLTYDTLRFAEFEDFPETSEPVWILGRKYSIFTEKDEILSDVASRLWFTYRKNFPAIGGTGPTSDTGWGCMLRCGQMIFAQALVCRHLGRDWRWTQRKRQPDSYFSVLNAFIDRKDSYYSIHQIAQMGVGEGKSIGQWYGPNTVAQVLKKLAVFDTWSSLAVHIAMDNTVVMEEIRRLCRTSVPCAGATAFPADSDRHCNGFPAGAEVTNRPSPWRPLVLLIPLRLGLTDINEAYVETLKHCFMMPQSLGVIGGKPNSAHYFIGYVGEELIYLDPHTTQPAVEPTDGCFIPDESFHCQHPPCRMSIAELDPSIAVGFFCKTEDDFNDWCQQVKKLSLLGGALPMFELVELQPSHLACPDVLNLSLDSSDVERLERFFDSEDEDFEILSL
PREPL inhibitor: inhibitors of human prolyl oligopeptidase-like enzyme PREPL; Q4J6C6; recombinant PREPL, fluorescence polarization activity-based probe; inhibition, % at 5.96 µM; actives 0.68% (n = 320,000); AID 2751; in the data active = inhibition above about 43%;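 note: 0% = enzyme with DMSO and 100% = wells lacking enzyme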
MEKK3 PB1 HTS: raises or lowers MEK5 binding to the human MEKK3 PB1 domain; binding response (% of control), % at 10 µM; bead-based flow cytometry, Alexa488-MEK5 binding to MEKK3; actives lie on both sides; 0 = blocked by unlabeled MEK5, 100 = vehicle; actives 1.4% (n = 290,000);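 active = binding response more than 3 SD above or below the average of its plate-row segment, actives on both sides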;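 note: Alexa488 bead fluorescence after subtracting the streptavidin-only scavenger bead signal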
MEKK2wt PB1 HTS: raises or lowers MEK5 binding to wildtype human MEKK2 PB1 domain | Q9Y2U5 | bead flow cytometry, Alexa488-MEK5 binding to MEKK2 WT; actives lie on both sides | binding response (% of control), % at 10 µM | actives 1.1% (n = 290,000) | AID 1531; in the data active = binding response below about 67% or above about 130%
UBC13 inh: blocks human UBC13 polyubiquitin chain formation; TR-FRET; actives 0.47% (n = 330,000); inhibition, % at 20 µM; in the data active = inhibition above about 45%, passing the limit was not always enough
Target sequence (P61088 whole entry, looked up): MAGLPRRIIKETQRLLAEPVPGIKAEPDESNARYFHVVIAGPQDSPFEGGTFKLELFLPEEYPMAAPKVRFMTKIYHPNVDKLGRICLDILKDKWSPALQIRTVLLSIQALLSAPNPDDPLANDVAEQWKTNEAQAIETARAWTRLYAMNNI
MEKK2wt confirm: raises or lowers MEK5 binding to wildtype human MEKK2, retest; actives 2.4% (n = 5,900); bead flow cytometry, Alexa488-MEK5 binding to MEKK2 WT; actives lie on both sides; binding response (% of control), % at 10 µM; shares compounds with MEKK3 PB1 HTS; in the data active = binding response below about 16% or above about 210%; inactive = in between
MEKK2mut confirm: signal of MEK5 binding to mutant human MEKK2, retest. shares compounds with MEKK3 PB1 HTS. bead flow cytometry, Alexa488-MEK5 binding to MEKK2 mutant. percent response, % at 10 µM. actives 2% (n = 5,900); in the data active = percent response mostly above about 71%, no sharp cut-off; inactive = mostly below about 38%;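 note: higher means compound restores mutant binding toward wildtype level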
MEKK3 confirm: confirmation of inhibitors of MEK5 binding to human MEKK3; binding response (% of control), % at 10 µM; AID 1894; actives 1.8% (n = 5,900); shares compounds with MEKK3 PB1 HTS; bead flow cytometry, Alexa488-MEK5 binding to MEKK3; stronger effect = lower value;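 active = binding response below 72% of control, or above a set upper limit, though filed actives all read lower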;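 note: 100% = DMSO only wells and 0% = binding blocked by excess unlabeled MEK5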
* marks the source's active call; other numbers are inactive results; · = not tested or not shown; + = active, no number; [ ] = remark or other dose. Hits are enriched below; roughly 3.1% of the tested compounds scored in any of these assays.

SMILES | MEKK2mut PB1 HTS | ATG4B inh | PREPL inhibitor | MEKK3 PB1 HTS | MEKK2wt PB1 HTS | UBC13 inh | MEKK2wt confirm | MEKK2mut confirm | MEKK3 confirm
N#Cc1ccc2ccn(CC(=O)NCc3ccco3)c2c1 | 13 | -9 | 7 | 114 | 139* | 4 | 102 | -4 | 99
Cc1nc2ccc(NC(=O)c3cccnc3)cc2s1 | -13 | -3 | 9 | 50*[inhibitor] | 60 | 1 | 105 | 7 | 104
O=C(NCc1ccco1)C(=O)c1cn(CC(=O)N2CCCCC2)c2ccccc12 | -15 | -13 | -3 | 84 | 67 | 5 | · | · | ·
CN1CCN(c2ccc(NC(=O)c3ccc4ccccc4c3)cc2)CC1 | 0 | -7 | 23 | 97 | 108 | 7 | · | · | ·
CCNC(=S)N1CCN(S(=O)(=O)c2cccc(C(F)(F)F)c2)CC1 | 0 | -10 | 9 | 151* | 110 | 6 | 105 | 1 | 103
CCCCCC(=O)Nc1cccc(C2=NOC3(C2)C[C@H](C(N)=O)N(C(=O)CC#N)C3)c1 (stereo partly specified) | -14 | · | · | 1.0*[inhibitor] | 1.0*[inhibitor] | · | 99 | -12 | 100
N#Cc1nc(Cc2ccccc2)oc1NCc1cccnc1 | 11 | -6 | 16 | 97 | 109 | 11 | · | · | ·
COc1ccc(-c2nc(-c3ccccc3)nc(N3CCN(C)CC3)c2C#N)cc1 | 6 | -11 | 6 | 105 | 152* | 18 | 154 | 28 | 107
CN(CC(=O)Nc1ccc(F)cc1)C(=O)CN1C(=O)NC2(CCCCC2)C1=O | · | 2 | 18 | · | · | -11 | · | · | ·
Cc1nn(-c2ccc(F)cc2)c(-n2cccc2)c1C(=O)N1CCN(C(=O)c2ccco2)CC1 | -6 | 0 | 16 | 92 | 87 | -1 | · | · | ·
CC(C)(C)c1cc(C(=O)NC2CC2)n(Cc2ccc(F)cc2)n1 | 24 | 8 | -3 | 131* | 116 | 8 | 100 | 1 | 104
O=[N+]([O-])c1ccc(N/N=C/c2cn(-c3ccccc3)nc2-c2ccccc2)cc1 | 27* | -1 | 5 | 97 | 11* | -92 | 114 | 14 | 100
CC(NC1CCCC1)c1ccccc1 (stereo unspecified) | -3 | 11 | 25 | 88 | 98 | -6 | · | · | ·
CC(C)CCNC(=O)C(=O)NCc1ccccc1 | -20 | -4 | 3 | 49*[inhibitor] | 53 | 4 | 96 | -1 | 97
COc1ccc(CNCCNC(=O)c2ccco2)c(OC)c1OC | 6 | 5 | 7 | 127* | 114 | 0 | 103 | 3 | 102
COCCNC(=O)CN(C)S(=O)(=O)c1ccc2c(c1)OCCO2 | -14 | -7 | -1 | 7.0*[inhibitor] | 11*[inhibitor] | 0 | 104 | 3 | 106
CN(Cc1ccccc1)C(=O)CC(c1ccccc1)c1cc(Cl)ccc1O (stereo unspecified) | · | -10 | -1 | · | · | -3 | · | · | ·
COc1ccc(OCCOC(=O)c2nc3nccc(C)n3n2)cc1 | -6 | 11 | 4 | 103 | 99 | 7 | · | · | ·
COc1cc(NC(=O)c2ccccc2Cl)c2ncccc2c1 | 26* | 14 | 4 | 105 | 104 | 6 | 107 | 3 | 106
Cc1ccc(S(=O)(=O)N2CCN(CN3C(=O)CC4(CCCC4)C3=O)CC2)cc1 | · | 8 | · | · | · | 4 | · | · | ·
O=C(Cc1cccs1)NCCSc1c(-c2ccc(Cl)cc2)[nH]c2ccccc12 | -14 | 37 | 9 | 1.0*[inhibitor] | 2.0*[inhibitor] | 34 | 118 | 5 | 107
CC1=CC2=NC(=O)/C(=C/c3cccn3Cc3ccccc3)C(=N)N2O1 | 4 | -2 | -40 | 106 | 105 | -3 | · | · | ·
Cc1ccc(Nc2ncc3c(=O)[nH][nH]c(=O)c3n2)cc1 | · | 5 | · | · | · | · | · | · | ·
COc1ccc(-c2nc(-c3cccc(C)c3)nc(N3CCN(C)CC3)c2C#N)cc1 | 32* | 2 | -8 | 107 | 144 | 41 | 149 | 38 | 108
CC(O)C(NC(=O)OCc1ccccc1)C(=O)OCc1ccccc1 (stereo unspecified) | · | -1 | 1 | · | · | 9 | · | · | ·
SMILES | MEKK2mut PB1 HTS | ATG4B inh | PREPL inhibitor | MEKK3 PB1 HTS | MEKK2wt PB1 HTS | UBC13 inh | MEKK2wt confirm | MEKK2mut confirm | MEKK3 confirm
O=C(Nc1ccsn1)c1ccc(Cl)cc1Cl | 1 | 1 | -60 | 100 | 98 | -8 | · | · | ·
CCOc1cc(/C=N/NC(N)=O)cc(Br)c1OCC(=O)Nc1ccccc1C | 12 | -27 | -3 | 122* | 114 | 3 | 106 | 7 | 105
CCOc1ccc(C(=O)NNC2CC(=O)N(CCc3ccccc3)C2=O)cc1OC (stereo unspecified) | -5 | 0 | -5 | 0.0*[inhibitor] | 0.0*[inhibitor] | -12 | 102 | 0 | 104
Cc1ccnc2nc(C(=O)OCC(=O)NCCc3ccc(Cl)cc3)nn12 | 0 | -1 | 9 | 135* | 104 | 6 | 69 | -24 | 62*
CN(C)CCCN(C(=O)c1ccc(N2C(=O)CCC2=O)cc1)c1nc2c(F)cccc2s1 | -3 | 4 | 2 | 105 | 102 | -9 | · | · | ·
Nc1ccc(Nc2ccccc2N)cc1 | -3 | 13 | 94* | 60*[inhibitor] | 69 | -32 | 78 | 7 | 60*
CC1CCCC(C)N1CCCNC(=O)c1ccc2c(c1)NC(=O)c1ccccc1S2 (stereo unspecified) | 9 | -1 | 9 | 94 | 112 | 41 | · | · | ·
c1ccc(-c2cc3c(nn2)CCc2nonc2-3)cc1 | -23 | 2 | -16 | 72*[inhibitor] | 80 | 1 | 93 | -6 | 88
C#CCOCCOCCOCCNc1nc(N2CCN(C(=O)[C@H](CCCCN)n3cc(CCCC)nn3)CC2)nc(N2CCN(C(=O)[C@H](CCCCN)n3cc(CCCC)nn3)CC2)n1 | 13 | -2 | -7 | 110 | 159* | 8 | 152 | 32 | 104
C#CCOCCOCCOCCNc1nc(N2CCN(C(=O)C([C@@H](C)CC)n3cc(C(N)COC(=O)C(F)(F)F)nn3)CC2)nc(N2CCN(C(=O)[C@H](CCCCN)n3cc(C(N)[C@H](C)CC)nn3)CC2)n1 (stereo partly specified) | 62* | -13 | 16 | 116 | 304* | 114* | 237* | 86* | 114
CN(C)Cc1c(O)ccc2[nH]cnc12 | -11 | 2 | 2 | 80 | 89 | 1 | · | · | ·
Cc1nn2c(N3CCN(C4CCCC4)CC3)cc(C(C)(C)C)nc2c1-c1ccccc1 | 8 | 4 | 16 | 103 | 116 | 0 | · | · | ·
COc1cc(OC)c2c(-c3ccccc3)cc(=O)oc2c1C(CC(=O)N1CCOCC1)c1ccc2c(c1)OCO2 (stereo unspecified) | 3 | 5 | -9 | 127 | 144* | 3 | 106 | 0 | 100
O=C(NCc1ccccc1)c1ccc2c(c1)S(=O)(=O)c1cc(Cl)ccc1C2=O | · | -11 | 34 | · | · | 14 | · | · | ·
O=C(CSc1ccc(-c2nc3ccccc3[nH]2)cn1)Nc1ccc(S(=O)(=O)NC2CC2)cc1 | 1 | -5 | -46 | 165* | 112 | 4 | 102 | 0 | 98
